# The supplement of paper PMC6555819
# Experiments:
# Test in all cases: PBM binding z-score (relative to random genomic background probes); higher = stronger binding; sequences stand for … in GC…GCGATTGACAGCGTAGAATGAAGG
# [1] = test system: PPARg:RXRa DBDmut IVT, anti-RXR (DBD mutation: RXRa K156A/R161A, NR concentration 270 nM, RXRa partner concentration 90 nM)
# In short: (§1)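 For binding z-scores, the reference was random background probes on custom Agilent 4×180K protein-binding microarrays. These arrays were incubated 1 h with ligand-free nuclear receptor dimers in PBS pH 7.4, 2% milk, 0.02% Triton X-100, 1 mM DTT, 0.2 mg/mL BSA and 0.4 mg/ml salmon testes DNA. Fluorescence was scanned after antibody detection of each partner (one per run) and regression-normalized.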
# [2] = test system: PPARg:RXRa IVT, anti-PPARg (NR concentration 270 nM, RXRa partner concentration 90 nM)
# In short: as §1
# [3] = test system: PPARg DBDmut:RXRa IVT, anti-PPARg (DBD mutation: PPARg1 K132A/R137A, NR concentration 270 nM, RXRa partner concentration 90 nM)
# In short: as §1
# [4] = test system: PPARg DBDmut IVT, anti-PPARg (DBD mutation: PPARg1 K132A/R137A, NR concentration 270 nM)
# In short: as §1
# [5] = test system: PPARg homodimer (NR concentration 180 nM)
# In short: as §1
# [6] = test system: PXR:RXRa (NR concentration 270 nM, RXRa partner concentration 90 nM)
# In short: as §1
# [7] = test system: PXR homodimer (NR concentration 270 nM)
# In short: as §1
# [8] = test system: RARa:RXR (NR concentration 270 nM, RXRa partner concentration 90 nM)
# In short: as §1
# [9] = test system: RARa homodimer (NR concentration 270 nM)
# In short: as §1
# [10] = test system: RARb:RXRa (NR concentration 270 nM, RXRa partner concentration 90 nM)
# In short: as §1
# [11] = test system: RARb homodimer (NR concentration 270 nM)
# In short: as §1
# [12] = test system: RARg:RXRa (NR concentration 270 nM, RXRa partner concentration 90 nM)
# In short: as §1
# [13] = test system: RARg homodimer (NR concentration 270 nM)
# In short: as §1
# [14] = test system: RXRa DBDmut IVT, anti-RXR (DBD mutation: RXRa K156A/R161A, NR concentration 90 nM)
# In short: as §1
# [15] = test system: RXRa homodimer (NR concentration 180 nM)
# In short: as §1
# [16] = test system: THRa:RXRa (NR concentration 90 nM, RXRa partner concentration 90 nM)
# In short: as §1
# [17] = test system: THRa homodimer (NR concentration 90 nM)
# In short: as §1
# [18] = test system: VDR homodimer (NR concentration 270 nM)
# In short: as §1
Sequence,PBM binding z-score [1],PBM binding z-score [2],PBM binding z-score [3],PBM binding z-score [4],PBM binding z-score [5],PBM binding z-score [6],PBM binding z-score [7],PBM binding z-score [8],PBM binding z-score [9],PBM binding z-score [10],PBM binding z-score [11],PBM binding z-score [12],PBM binding z-score [13],PBM binding z-score [14],PBM binding z-score [15],PBM binding z-score [16],PBM binding z-score [17],PBM binding z-score [18]
AGAATGAGTTTATTAAGATCAGGGAATTGCGGTC,-0.196,-0.106,0.457,0.0162,0.334,1.31,2.04,0.154,0.655,0.143,0.079,-0.0299,0.321,3.88,0.093,0.265,0.231,3.05
ATCGAAAGGTCGTGAGGAGAGTATACAGAAAGGC,0.395,1.64,1.22,1.09,2.69,3.21,0.666,4.09,0.902,3.91,2.56,4.52,4.04,1.59,5.22,2.7,0.251,0.69
AGAATGAGGTTATACGTAGATCTGGGAAGAAAGT,3.58,2.08,0.645,0.965,0.546,0.994,0.44,1.5,-0.128,1.23,0.334,1.39,0.958,1.1,1.94,2.03,0.225,0.724
CAAACTTGGTCAAGGTCAAAGTCGGTTTGTGCCA,2.24,3.79,0.249,1.03,1.86,4.45,1.54,4.15,0.201,4.12,4.26,4.46,4.37,2.33,4.72,3.92,3.4,3.32
CGTCAAAGTTCAAGGTAACGTGACAGAAAGCAGC,0.641,2.15,0.0239,0.308,2.16,4.21,2.13,3.56,1.05,5.08,3.72,5.21,5.97,4.54,4.26,2.99,1.08,3.04
CCAGACAGGTGAAATGTAACTCAGTCTGGTACGC,1.56,0.99,-0.289,-0.0118,0.686,0.0204,-0.634,0.296,0.296,0.614,-0.215,0.487,0.478,0.261,0.624,0.0453,-0.307,-0.0884
AATACAGGGTCATCGTATGCCAGAGTACGCACAG,2.86,4.36,4.37,2.02,2.61,4.31,0.464,5.23,0.493,4.21,3.1,5.61,4.95,3.42,6.33,3.67,1.21,3.64
AGAATTAGGTTACCAAAGATCAGGGAAACGCTTG,6.61,6.16,1.54,0.973,1.54,0.000566,0.073,0.336,1,1.25,0.444,0.812,0.884,0.172,0.88,1.12,0.308,-0.053
TCTAGCAGGACAGAGGGTCACTCAAGAGGTACGG,0.809,0.465,-0.0481,-0.462,0.414,1.48,-0.392,2.3,-0.209,2.06,2.77,2.39,2.11,0.168,2.48,1.86,-0.03,0.674
CCGACTGGGGCAAAGTTACCATAACGCACAGCCA,3.71,3.42,-0.241,-0.589,0.229,-0.542,-0.263,-0.168,-0.168,0.462,-0.231,0.149,0.374,0.41,0.344,-0.336,-0.499,-0.275
TGTCAAAGTTCAGAGGTAACGTAAGTATCCACAC,-0.368,3.54,0.775,1.39,2.26,3.39,0.858,3.43,0.97,4.36,3.02,4.64,4.84,3.01,4.22,2.53,0.262,2.11
CCTACTGGGCCATCACGTCATTGATATCAACGTT,4.36,3.56,0.399,0.151,0.3,-0.248,0.0325,0.0611,-0.31,0.25,0.0558,0.0905,0.383,-0.0697,-0.108,-0.192,0.107,-0.136
TCGAGTAGGTTACCAATAGGGCATTCAGCTTTCT,3.28,2.9,-0.0313,0.193,-0.151,0.391,-0.656,0.441,-0.367,1.08,0.965,1.78,0.593,0.262,0.749,0.215,-0.961,-0.368
GCTTACGGGTCAAAGGTTGTAGCATGAATAGAAT,5.13,5.38,0.728,1,3.02,5.04,0.237,7.21,0.364,3.99,2.84,5.74,4.09,2.43,8.07,3.2,0.00313,0.93
ATATGTAGGTTACAACCGGGTCATTCAGGCTATG,7.11,7.41,3.31,2.35,2.21,3.88,1.71,3.96,0.487,2.36,2.97,3.92,2.19,0.912,3.49,3.73,2.16,3.06
GCTTGTAGATCAAAGTTAAGAAAGACTAAGCTAA,0.918,0.871,-0.419,0.433,-0.72,-0.462,-0.397,-0.522,-0.688,-0.479,-0.8,-0.501,-0.292,-0.0516,-0.495,-0.445,-1.4,-0.623
